This is a sample that favours compounds with a hit; in the whole collection about 12% have one here.
HP1b binding inh = inhibitors of HP1-beta chromodomain binding to methylated histone tails | P83916 | AlphaScreen HP1-beta / biotin-H3K9me3 peptide binding | Potency, µM (top dose mostly 114 µM), inactives show top-dose activity change, negative = inhibition, actives largely listed as inhibitors | actives 0.56% (n = 390,000) | AID 540317; further: nearly all actives have a fitted effect of over 70% in size
Target sequence (P83916 whole entry, looked up): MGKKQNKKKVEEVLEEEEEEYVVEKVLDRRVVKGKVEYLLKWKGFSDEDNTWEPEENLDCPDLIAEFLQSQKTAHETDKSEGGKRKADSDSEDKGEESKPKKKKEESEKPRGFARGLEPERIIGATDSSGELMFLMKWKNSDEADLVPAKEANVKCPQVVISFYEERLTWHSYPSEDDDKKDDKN
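HP1-beta protein (50 nM final) preincubated 30 min at room temperature with biotinylated H3(1-18)K9me3 peptide (50 nM) in PBS pH 7.4, 0.01% Tween-20, then compound added for 30 min. AlphaScreen streptavidin donor/nickel chelate acceptor beads (10 ug/mL final), 30 min dark, luminescence read.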
Sfp PPTase inh = blocks B. subtilis Sfp PPTase activity. Biochemical Sfp PPTase activity, qHTS. Potency, µM, without a hit: largest response in the series, negative = inhibition, actives largely listed as inhibitors. actives 3.5% (n = 310,000);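 further: the enzyme is Sfp with the accession as filed and its product quenches rhodamine fluorescence; 0% = enzyme reaction without inhibitor and -100% = no enzyme wells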
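Compounds were incubated with enzyme (final 15 nM) for 15 min at room temperature before substrate addition started the reaction. Fluorescence at 525 nm excitation, 598 nm emission was recorded immediately and after 30 minutes.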
BAZ2B block = blocks human BAZ2B. Q9UIF8. AlphaScreen BAZ2B-H3K14Ac peptide displacement. AID 504333. actives 4.4% (n = 360,000). Potency, µM (doses to about 114 µM), for inactives: at the top dose activity change, negative = inhibition, usual class: inhibitors; further: on the % scale 0 is the no-effect control and ±100 the full control effect; nearly all actives have a fitted effect of over 60% in size
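BAZ2B (50 nM) with biotin-H3(5-23)K14Ac peptide (50 nM) in PBS pH 7.4, 0.01% Tween-20, preformed 30 min, then compound 30 min at room temperature; top concentration 110uM. AlphaScreen streptavidin donor/nickel chelate acceptor beads (10 ug/mL final), 20 min dark, signal read.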
JMJD2A Tudor inh = blocks the human JMJD2A Tudor domain | O75164 | AlphaScreen JMJD2A-Tudor / H3K4me3 peptide binding | Potency, µM (titrated, usually from 114 µM), for inactives: top-dose activity change, negative = inhibition, actives largely listed as inhibitors | actives 4.4% (n = 390,000); further: on the % scale 0 is the no-effect control and ±100 the full control effect; nearly all actives have a fitted effect of over 50% in size
G9a inh = inhibitors of human histone lysine methyltransferase G9a. Q96KQ7. G9a H3K9 monomethylation, AlphaScreen, 2 h. Potency, µM (series often up to 102 µM), for the others: at the top dose activity, negative = inhibition, usual class: inhibitors. actives 8.8% (n = 350,000). AID 504332; further: on the % scale 0 is the no-effect control and ±100 the full control effect; nearly all actives have a fitted effect of over 75% in size
Target sequence (Q96KQ7 913-1193 limits assumed): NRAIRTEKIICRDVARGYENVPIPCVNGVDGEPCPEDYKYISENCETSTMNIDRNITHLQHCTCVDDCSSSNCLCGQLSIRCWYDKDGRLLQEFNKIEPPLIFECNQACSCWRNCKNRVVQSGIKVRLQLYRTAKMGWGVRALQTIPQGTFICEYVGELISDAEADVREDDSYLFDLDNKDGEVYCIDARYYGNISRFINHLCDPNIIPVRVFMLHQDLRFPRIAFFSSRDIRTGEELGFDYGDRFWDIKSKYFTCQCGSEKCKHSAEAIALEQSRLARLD
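Step 1: enzyme (final 20 nM) with compound, 15 min RT. Step 2: substrate peptide 500 nM and SAM 20 uM, 2 h RT. Step 3: anti-H3K9me1 antibody and AlphaScreen beads, 10 min, then plate read.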
An asterisk follows results filed as active; u = inconclusive; x = not tested or not shown; [ ] = remark or other dose. The call rests on the fitted dose curve; in most records, active means well fitted curve in the direction sought with a large enough effect; inconclusive means small, poorly fitted or top-dose-only effect, or another doubt; inactive means no such curve, though single readings can be large; an effect the other way counts as inactive or inconclusive. Potency means the concentration at half of the fitted maximal effect.

SMILES | HP1b binding inh | Sfp PPTase inh | BAZ2B block | JMJD2A Tudor inh | G9a inh
COC(=O)c1sc2nc(-c3ccccc3)nc(N3CCN(C)CC3)c2c1C | -4.7% | 50.1µM* | u | u | u
CCOC(=O)c1c(N)nn(C(=O)c2ccccc2F)c1-c1ccc(OC)cc1 | 39.3% | 8.9% | -14.4% | -1.7% | 11.0%
COc1ccc(CCNCC(O)COc2cccc(Br)c2)cc1 (centres undefined) | 34.5% | -25.8% | -4.5% | -14.0% | -6.7%
Cc1ccc(NC(=O)CN2CCCN(S(=O)(=O)c3ccc(Br)s3)CC2)cc1 | 35.5% | -2.7% | -2.5% | -20.8% | 50.1µM*
COc1ccccc1NC1=NCC(=O)N1Cc1ccccc1 | 16.0% | -14.0% | -8.4% | -5.3% | 3.8%[0.501 µM]
Cc1nn(-c2ccc(F)cc2)c(C)c1/C=C/C(=O)N1CCNC(=O)C1 | 70.2% | 22.5% | -25.1% | -8.7% | 16.7%[59 µM]
O=C(/C=C/c1ccc2c(c1)OCO2)Nc1nc(-c2ccc(F)cc2)cs1 | x | 24.7% | 12.8% | x | -5.6%[59 µM]
Cn1c(=O)c2[nH]c(=O)cnc2n(C)c1=S | -10.0% | 17.8µM* | -14.8% | -5.8% | 50.1µM*
CC(C)c1ccc(CNc2ncc(Br)cn2)cc1 | 24.8% | 17.0% | 4.9% | -15.3% | 0.4%
CC1(C)CC(=O)C(N=Nc2cc(C(F)(F)F)ccc2Cl)=C(O)C1 | 3.8% | 3.9% | u | -35.2% | u
CCOc1ccc(CN2CCNC(=O)C2CC(=O)NCc2cc(C)n(C)n2)cc1 (centres undefined) | 57.9% | 10.3% | -22.7% | -17.2% | 39.8µM*
Cc1ccc(CN(C)c2nc(-c3cccnc3)nc3ccccc23)o1 | 23.9% | -0.5% | -22.4% | -32.4% | 39.8µM*
CC1=C(C(=O)OCc2ccccc2)C(c2ccc(N(C)C)cc2)NC(=O)N1 (centres undefined) | -23.7% | 2.0% | u | u | 10µM*
C#CCOCCOCCOCCNc1nc(N2CCN(C(=O)C([C@@H](C)CC)n3cc(C(N)CO)nn3)CC2)nc(N2CCN(C(=O)[C@H](CCC(=O)O)n3cc(C(N)CC(C)C)nn3)CC2)n1 (some centres undefined) | 62.0% | 5.7% | 50.1µM* | 50.1µM* | -0.8%[12.7 µM]
CCc1nn(C(CC)C(=O)NCCc2ccc(OC)cc2OC)c(=O)c2cc3occc3n12 (centres undefined) | 27.0% | -1.1% | -17.2% | -14.3% | x
O=C(N/N=C/c1cn(-c2ccccc2)nc1-c1cccs1)c1ccccc1F | 15.2% | -0.6% | -4.5% | -31.8% | -12.9%[59 µM]
Cc1ccc(S(=O)(=O)NCCC(=O)NCC(=O)Nc2c(C)cccc2C)cc1C | 1.7% | x | -3.7% | -8.2% | -6.2%
Cc1cccc(CC2CC(=O)N(c3ccc(C)cc3Br)C2=O)c1 (centres undefined) | 32.1% | 4.0% | 6.0% | 2.7% | 46.6%
CC(C)N(C(=O)CSc1nc2ccccc2n1-c1ccccc1)C(C)C | 40.3% | 79.4µM* | -7.0% | -14.1% | 21.1%[0.0925 µM]
CCCCC(=O)N1CCc2cc(OC)c(OC)cc2C1COc1ccc(OC)cc1 (centres undefined) | 9.0% | x | u | -25.7% | -5.9%[59 µM]
COc1ccc(NC(=S)NCCc2ccc(S(N)(=O)=O)cc2)c(OC)c1 | 25.7% | u | 2.3% | 4.5%[11.4 µM] | 35.5µM*
Cc1cccc(NC(=O)C2C3C=CC(C4CC34)C2C(=O)O)c1 (centres undefined) | 23.8% | 50.1µM* | 10.2% | -7.4% | u
CC(=O)c1cccc(OCC(O)CNCCc2ccc(Cl)cc2)c1 (centres undefined) | 7.7% | -27.3% | 20µM* | u | u
CC(C)Cn1c(-c2ccc(S(=O)(=O)N3CCCC3)cc2)csc1=Nc1ccccc1 | -16.4% | x | u | u | 8.91µM*
O=[N+]([O-])c1c(Nc2ccccn2)cc(Cl)c2nonc12 | u | 7.94µM* | u | u | 0.708µM*
SMILES | HP1b binding inh | Sfp PPTase inh | BAZ2B block | JMJD2A Tudor inh | G9a inh
Cc1nc(SCc2ccc(OCCC(C)C)cc2)n[nH]1 | 28.6% | 6.0% | -15.1% | -14.7% | 50.1µM*
CCCCN(CC)CCCNC(=O)c1sc2nc3n(c(=O)c2c1C)CCCCC3 | 28.5% | x | -4.1% | -7.9% | 8.91µM*
CN1/C(=C\C=C2/C(=O)Oc3ccccc3C2=O)C(C)(C)c2ccccc21 | -1.3% | 17.7% | u | 3.4% | u
O=C(Cc1ccc2c(c1)CCCC2)Nc1ccccc1Br | -18.4% | -2.3% | -5.0% | 25.4% | 44.7µM*
CCN1C(=O)/C(=C/N(C)C)c2ccccc21 | 15.6% | 12.9% | 1.5% | -9.0% | -8.1%[59 µM]
COCCn1c(=O)c(-c2ccc(F)cc2)nc2cnc(Oc3ccc(OC)cc3)nc21 | x | 5.0% | x | x | 4.0%[12.7 µM]
CCOc1cc(/C=C2\SC(=S)N(Nc3ccccc3)C2=O)ccc1O | 50.1µM* | u | 20µM* | 0.0%[11.4 µM] | u
Cc1cccc2nc(CSc3nnnn3-c3ccccc3)cn12 | 60.8% | 21.0% | -1.9% | -26.7%[57.1 µM] | -11.6%
CCOC(=O)c1ccccc1NC(=O)n1ncc2cc(Cl)ccc21 | 16.1% | x | -7.5% | -17.9% | -34.3%[59 µM]
COc1cccc(CN2CCNC(=O)C2CC(=O)O)c1OC (centres undefined) | 29.4% | 7.0% | -0.6% | -13.1% | u
Cc1ccc2nc(-c3ccc(NC(=O)c4ccco4)cc3)[nH]c2c1 | -20.1% | -4.3% | -16.0% | -34.0% | 28.2µM*
CC1=NNC(=O)/C1=C\c1cn(-c2ccccc2)nc1-c1ccc(F)cc1 | -4.5% | 9.1% | -37.6% | -32.2% | 10µM*
O=C(O)C1Sc2[nH]c(=O)sc2C2c3ccc(O)cc3OC(=O)C12 (centres undefined) | u | u | -37.6% | -30.0% | 39.8µM*
O=C(NC(=S)NC(=O)c1ccccc1F)c1ccccc1F | 27.6% | 50.1µM* | -38.4% | -0.3% | 10µM*
CC(/C=C1\SC(=S)N(CCCC(=O)Nc2ccc(C(=O)O)cc2)C1=O)=C\c1ccccc1 | -28.5% | -10.2% | 39.8µM* | u | 12.6µM*
CCCC(C(=O)NC(C)(C)CC)N(Cc1ccco1)C(=O)CNS(=O)(=O)c1ccccc1 (centres undefined) | 1.7% | 10.2% | -25.9% | -5.7% | 1.8%
Cc1cc([N+](=O)[O-])ccc1NCc1ccccc1 | 14.7% | 3.9% | -9.9% | -25.0% | x
CC(=O)OCCN(C)c1cc(SC(C)C)c2nonc2c1[N+](=O)[O-] | -0.8% | -27.2% | u | u | 50.1µM*
COc1ccc(-c2noc(COc3ccc4c(c3)OCO4)n2)cc1 | 30.0% | 10µM* | 9.5% | -12.9% | 16.5%[59 µM]
COc1ccccc1C(=O)NNC(=O)C(=O)NC1CCCCC1 | 48.5% | 6.7% | -7.4% | -12.3% | 21.8%
CN(C)c1ccc(C2CC(c3ccccc3)=Nc3nc(-c4ccccc4)cn32)cc1 (centres undefined) | x | -8.4% | u | x | u
O=C(O)CCn1cc(/C=C/C(=O)c2ccc(Cl)cc2)c(-c2ccc(Br)cc2)n1 | 3.0% | 1.2% | -34.9% | -34.8% | 79.4µM*
COC(=O)C1=C(CSc2nncn2C)NC(=O)NC1c1cc(C)ccc1C (centres undefined) | 34.7% | -26.8% | 9.8% | -13.3% | 22.4µM*
Cc1cc(CN(C)C(=O)CC2C(=O)NCCN2Cc2ccc(F)c(F)c2)on1 (centres undefined) | 35.4% | 6.4% | 3.4% | -18.5% | x
Cc1ccc(-c2noc(-c3nnn(CC(=O)Nc4ccc(C)cc4Cl)c3N)n2)cc1 | 28.1% | x | -3.6% | 4.8% | -3.0%[59 µM]
Fc1ccc(-n2c(-c3ccc4ccccc4n3)n[nH]c2=S)cc1Cl | 21.3% | 18.8% | -22.9% | -24.5% | u
Cn1nnnc1SCc1csc(Nc2ccccc2)n1 | -0.3% | 50.1µM* | -5.1% | -26.7% | u
Cc1ccc(CCNC(=O)C23C[C@H]4C[C@@H](C2)CC(n2nnc(C)n2)(C4)C3)cc1 | 26.4% | 18.4% | -24.0% | -20.3% | 9.6%[59 µM]
